Compound activity as filed in PubChem.
Granule exo inh = lytic granule exocytosis inhibition | TALL-104 LAMP-1 surface exposure, flow cytometry; cells stimulated with thapsigargin and PMA | inhibition, % at 10 µM | actives 0.66% (n = 360,000);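 active = inhibition above about 55%, limit read from the data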
Platelet DG rel = platelet dense granule release activity; inhibition, %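 (compounds screened at 7.5 µM in platelet-rich plasma)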; human platelet-rich plasma, SFLLRN dense granule ATP release, luminescence; actives 0.22% (n = 300,000);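 active = mean replicate score, as percent of positive control, at or above 50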
Rce1 inhib = inhibitors of yeast Ras-converting enzyme; Q03530; actives 0.27% (n = 290,000); AID 2563; yeast membranes, quenched prenylated peptide cleavage fluorescence; calls only;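 active = fall in fluorescence gain of 50% or more versus controls, with final raw signal at or below 3038400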;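 also: plate controls were neutral control wells for no effect and wells lacking membranes for full effect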
ABHD5-PLIN5 inh = inhibitors of human ABHD5-perilipin-5 interaction. Split G. princeps luciferase complementation, luminescence, 4 h. actives 0.78% (n = 360,000). inhibition, % at 4 µM. AID 602281;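 active = inhibition above the mean inhibition across every tested compound plus 3 SD, cut at about 22% in these data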;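 also: 0% = DMSO only wells and the 100% control is not disclosed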
Target sequence (Q00G26 whole entry, looked up): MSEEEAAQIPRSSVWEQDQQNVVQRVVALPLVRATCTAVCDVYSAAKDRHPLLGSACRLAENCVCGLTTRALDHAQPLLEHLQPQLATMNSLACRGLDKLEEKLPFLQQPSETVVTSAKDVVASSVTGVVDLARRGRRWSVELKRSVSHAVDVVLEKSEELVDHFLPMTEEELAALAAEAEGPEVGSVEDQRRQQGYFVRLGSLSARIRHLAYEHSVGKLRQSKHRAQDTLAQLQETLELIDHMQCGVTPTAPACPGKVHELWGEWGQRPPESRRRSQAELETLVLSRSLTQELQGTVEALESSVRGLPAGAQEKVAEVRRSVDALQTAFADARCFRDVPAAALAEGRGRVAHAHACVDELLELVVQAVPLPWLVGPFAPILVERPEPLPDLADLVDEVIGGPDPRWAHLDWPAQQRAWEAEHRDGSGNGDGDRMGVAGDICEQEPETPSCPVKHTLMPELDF
Target sequence (Q8WTS1 whole entry, looked up): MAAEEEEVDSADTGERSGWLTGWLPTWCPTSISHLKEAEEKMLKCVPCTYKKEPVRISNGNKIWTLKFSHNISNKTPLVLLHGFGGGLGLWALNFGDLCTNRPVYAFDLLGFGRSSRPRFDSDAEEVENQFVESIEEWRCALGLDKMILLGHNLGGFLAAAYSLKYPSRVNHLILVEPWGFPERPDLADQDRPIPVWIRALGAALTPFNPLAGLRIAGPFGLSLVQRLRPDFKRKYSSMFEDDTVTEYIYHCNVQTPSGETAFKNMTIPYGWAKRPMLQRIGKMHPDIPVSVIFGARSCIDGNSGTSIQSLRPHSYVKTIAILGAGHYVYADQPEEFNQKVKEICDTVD
M18AAP inhibitor = PfM18AAP enzyme inhibition | inhibition, % at 7.35 µM | recombinant PfM18AAP, H-Glu-NHMec fluorogenic cleavage | AID 1822 | actives 1.2% (n = 290,000);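 active = inhibition above the campaign mean inhibition over all tested compounds plus 3 SD, cut at about 28% in these data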;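 also: 0% = plate median of test compound wells and 100% = 2 mM ZnCl2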
ABHD5 PLIN5 conf = confirmation of human ABHD5-PLIN5 interaction inhibitors; shares compounds with ABHD5-PLIN5 inh; biochemical ABHD5-PLIN5 interaction, luminescence; inhibition, % at 4 µM; actives 67% (n = 2,200); AID 651612; in the data active = inhibition above about 23%;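 also: 0% = DMSO vehicle wells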
HNF4 counter = counter-screen for ABHD5-PLIN5 inhibitors: HNF4 split-luciferase; shares compounds with ABHD5-PLIN5 inh; HNF4 dimerization, luminescence, biochemical; inhibition, % at 4 µM; actives 77% (n = 2,200); AID 651674;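 active = mean inhibition across replicate wells exceeding the computed hit threshold, cut at about 13% in these data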;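 also: light from luciferase halves that rejoin when HNF4 fusion proteins dimerize; 0% = DMSO only wells and the 100% control is not given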
An asterisk follows results filed as active; i = inactive; nt = no result given; ! = not active in a repeat. Rows were chosen to be rich in hits. Some 2.6% of all compounds tested hit in one or more screens of this group.

SMILES | Granule exo inh | Platelet DG rel | Rce1 inhib | ABHD5-PLIN5 inh | M18AAP inhibitor | ABHD5 PLIN5 conf | HNF4 counter
Oc1ccc(/C=N/Nc2cccc3cccnc23)c(O)c1 | -1.6 | 7.9 | i | 5.3 | 24.3 | nt | nt
COc1ccc(OC)c(S(=O)(=O)Nc2cccc3ccccc23)c1 | 14.2 | -25.3 | i | -1.2 | nt | nt | nt
COc1ccc(-c2nc3ccc(Cl)cn3c2Cc2ccccc2C(F)(F)F)cc1OC | -1.1 | nt | nt | 2.7 | nt | nt | nt
COc1ccc(C(=O)NCCNc2nc3ccc(C)cc3cc2C#N)cc1OC | 1.0 | -4.1 | i | 85.5* | 14.3 | -1.5 | 12.6*
COc1ccc(-c2ccc(CCC(=O)O)o2)cc1 | 10.7 | 9.1 | i | 60.5* | 10.0 | 13.7 | 64.5*
CC1=Nc2cc(C(=O)O)ccc2Sc2ccc(Br)cc21 | 0.4 | nt | nt | -0.2 | -1.6 | nt | nt
O=C(Nc1ccc(Cl)cc1)/C(=C/c1cccc(O)c1)c1nc2ccccc2s1 | 10.3 | 10.8 | i | 29.5* | -2.2 | 85.6* | 61.0*
CSc1nc2c(cc1C#N)CCCCC2 | 0.8 | -2.2 | i | -5.2 | 4.5 | nt | nt
CCCCc1ccccc1NC(=S)NC1CCCC1 | -1.5 | -18.4 | i | -12.4 | 8.2 | nt | nt
Cc1cccc(C)c1NC(=O)C(c1ccccc1)n1c(=O)c(-c2ccco2)nc2ccccc21 (stereo not given) | 1.0 | nt | nt | 88.1* | nt | 56.0* | 22.6*
N#C/C(=C\c1cccc(NC(=O)c2ccccc2Cl)c1)C(=O)NCCc1ccccc1 | 2.6 | -2.8 | i | 47.2* | 5.5 | 83.0* | 77.5*
O=C(/C(=C/O)N=Nc1ccc(Cl)cc1)c1ccncc1 | 2.2 | 1.6 | i | 37.8* | -0.4 | 37.7* | -6.5
Cc1cccc(-c2n[nH]c(=S)n2/N=C/C=C/c2ccco2)c1 | 4.2 | -6.9 | i | 1.5 | 11.5 | nt | nt
COc1cc(/C=C/C(=O)c2ccc3c(c2)OCCO3)cc(Br)c1OCC(=O)N(C)C | 101.8* | 9.3 | i | 39.8* | 0.9 | 73.6* | 72.8*
O=[N+]([O-])c1ccc(NN=Cc2ccc(O)cc2O)nc1 | -0.8 | nt | nt | 5.0 | nt | nt | nt
Cc1ccc(N2C(=O)CC(N3CCN(c4ccccn4)CC3)C2=O)cc1 (stereo not given) | -1.4 | -0.9 | nt | -7.0 | -2.0 | nt | nt
CN(C)CCNC(=O)/C(=C/c1ccc(-c2ccc(Cl)cc2Cl)o1)NC(=O)c1ccccc1 | 28.0 | 8.7 | i | 35.2* | 0.3 | 7.0 | 12.1
O=C(/C=C/c1ccccc1[N+](=O)[O-])c1ccccc1Br | 7.0 | -0.8 | i | 81.6* | 14.5 | 98.5* | 97.8*
COC1=CC(=O)C(OC)=C(OC)C1=O | 1.1 | nt | nt | 25.8* | nt | 52.0* | 73.3*
CC1CCN(S(=O)(=O)c2ccc(NC(=O)Cn3nnc(-c4ccccc4F)n3)cc2)CC1 | -5.8 | 7.3 | i | 25.7* | -3.5 | 41.1* | 2.2
O=C(/C=C/c1ccco1)c1ccccc1O | -0.1 | 13.6 | i | 7.9 | -2.1 | nt | nt
CCCCC(=O)NC(c1ccc(N(C)C)cc1)c1ccc2cccnc2c1O (stereo not given) | 14.2 | 2.1 | nt | 23.4* | 11.6 | 17.0 | 3.9
CC1(C(=O)Nc2cccc3cccnc23)CCN1Cc1ccc(-c2ccccc2)o1 (stereo not given) | 1.3 | nt | nt | 61.0* | nt | 47.0* | 72.8*
OC(COCC1COc2ccccc2O1)CN1CCCCC1 (stereo not given) | 0.4 | 0.6 | i | 3.5 | -1.6 | nt | nt
Cc1ccc(O)c(C(=O)C=Cc2ccccc2)c1 | 13.3 | nt | nt | 41.0* | nt | 87.9* | 55.4*
CC1(C)Cc2c(C#N)c(NC3CCCCC3)nc(-c3ccco3)c2CO1 | 3.6 | -33.4 | i | 34.2* | -15.4 | 32.9* | 41.1*
COc1cc(N2C(=O)C=CC2=O)c(OC)cc1Cl | -2.1 | 5.7 | i | 38.7* | -90.4 | 43.9* | 104.0*
COc1ccc2ccccc2c1CNC(C)c1ccccc1 (stereo not given) | 42.6 | 1.6 | i | -2.0 | 5.3 | nt | nt
